Results published in PubChem BioAssay (NCI).
Compounds without any hit were thinned out: in the full panel of roughly 79,000, 15% have a hit. The source made the active and inactive calls. Cut-off read from the data, not from the text of the source: active = growth inhibition above about 70%; inactive = the rest.

What was measured:
[1] = NCI Yeast Anticancer Drug Screen. Data for the rad50 strain (AID 155);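 note: 0% = growth of vehicle-only cultures of the same strain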; settings: S. cerevisiae rad50 strain growth inhibition; at 50.0 µM; active compounds read high
Procedure, shortened: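 Compounds were tested on a yeast strain with an engineered DNA damage repair alteration; the reported value is growth inhibition normalised to vehicle treatment.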

[2] = NCI Yeast Anticancer Drug Screen. Data for the mec2-1 strain (AID 157); settings: S. cerevisiae mec2-1 strain, at 50.0 µM, active compounds read high
Procedure, shortened: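 Vehicle-treated cultures served as reference for growth inhibition of compound-exposed mec2-1 yeast.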

[3] = NCI Yeast Anticancer Drug Screen. Data for the sgs1 mgt1 strain (AID 161);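 note: 0% = growth of cultures given vehicle only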; settings: S. cerevisiae sgs1 mgt1 strain, at 50.0 µM, active compounds read high
Procedure, shortened: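 Mutant yeast exposed to compound; growth scored against vehicle-only wells.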

[4] = NCI Yeast Anticancer Drug Screen. Data for the cln2 rad14 strain (AID 165);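 note: 0% = growth equal to vehicle treated cultures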; settings: S. cerevisiae cln2 rad14 strain, at 50.0 µM, active compounds read high
Procedure, shortened: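 Each compound was tested on cln2 rad14 yeast. Inhibition of growth was calculated against vehicle-exposed controls.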

[5] = NCI Yeast Anticancer Drug Screen. Data for the bub3 strain (AID 167); settings: S. cerevisiae bub3 mutant strain, at 50.0 µM, active compounds read high
Procedure, shortened: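 Growth of a checkpoint-deficient yeast mutant is measured after compound exposure. Values represent inhibition relative to vehicle.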

[6] = NCI Yeast Anticancer Drug Screen. Data for the mlh1 rad18 strain (AID 175); settings: S. cerevisiae mlh1 rad18 strain growth inhibition; at 50.0 µM; active compounds read high
Procedure, shortened: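 Vehicle-treated cultures served as the reference for growth inhibition in a yeast strain carrying DNA damage repair alterations exposed to each compound.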

Measured: growth inhibition

COc1cc2nncc(Sc3cnnc4ccccc34)c2cc1OC
inactive: [1] 19.1% | [2] 29.6% | [3] 18.6% | [4] 13.3% | [5] 36% | [6] 35.6%

CC1(C)C/C(=C\c2ccc([N+](=O)[O-])cc2)C(=O)c2ccccc21
active: [1] 80.3% | [2] 71.7% | [3] 77.5% | [5] 76.5% | [6] 89%
inactive: [4] 40.3%

O=C(Nc1cccc(O)c1)Nc1ccc(Cl)cc1[N+](=O)[O-]
active: [1] 98.2% | [2] 99.3% | [3] 99.2% | [4] 97.5% | [5] 83% | [6] 97.8%

NC(=O)C(=O)NNC(=O)Nc1ccc(Cl)cc1
inactive: [1] 16.8% | [2] 12.3% | [3] 7.8% | [4] -13.3% | [5] 1.75% | [6] 20.8%

O=[N+]([O-])c1ccccc1OC1OC(CO)C(O)C(O)C1O (stereo unspecified)
inactive: [1] -2.35% | [2] -5.6% | [3] 14.2% | [4] -33.8% | [5] -14.8% | [6] 7.2%

CCN(CC)CCCC(C)Nc1ccnc2c(Cl)cccc12 (stereo unspecified)
inactive: [1] 15.7% | [2] 14.3% | [3] 22.4% | [4] 22.6% | [5] 5.2% | [6] 2.4%

COC(=O)C1=C(C)NC(C)=C(C(=O)OC)C1c1cc2ccccc2n2nnnc12
inactive: [1] 26.7% | [2] 11.1% | [3] 31.2% | [4] -1.75% | [5] 7.5% | [6] 47.4%

CCCCCCCC/C=C\CCCCCCCC(=O)N(C)CC(=O)O
inactive: [1] 43.2% | [2] 38.2% | [3] 39.2% | [4] 21.1% | [5] 30.7% | [6] 29.1%

COC(=O)CCC1CCCC(CCC(=O)OC)C1=O (stereo unspecified)
inactive: [1] -4.9% | [2] 4.55% | [3] -17.6% | [4] -6.1% | [5] -1.1% | [6] -3.3%

CCN(CC)CCCNc1ncc(C)c2[nH]c3ccncc3c12
inactive: [1] 2.9% | [2] 22.6% | [3] 0.4% | [4] -9.1% | [5] -0.25% | [6] 12.1%

CC(C)Oc1ccc(N2C(=O)C(C)CNC2=S)cc1 (stereo unspecified)
inactive: [1] -13.9% | [2] -1.9% | [3] -1.3% | [4] 4.9% | [5] 6.4% | [6] -8.55%

c1ccc(COC2COC(c3ccccc3)OC2)cc1 (stereo unspecified)
inactive: [1] 5.95% | [2] -35% | [3] 0.7% | [4] 16.9% | [5] 7.45% | [6] 3.15%

C[C@@H]1C[C@H]2[C@@H]3CCC4=CC(=O)C=C[C@]4(C)[C@@]3(F)[C@@H](O)C[C@]2(C)[C@@]1(O)C(=O)CO
inactive: [1] 11.8% | [2] -22.3% | [3] -16.2% | [4] 3.45% | [5] -5.1% | [6] 28.1%

CCOc1nc(N)nc(C)c1N=Nc1ccc(C)cc1
inactive: [1] 1.75% | [2] -8.45% | [3] -4.5% | [4] -34.4% | [5] -5.05% | [6] 2.45%

CCOC(=O)NN(C(=O)OCC)C(C(C)=O)c1ccccc1 (stereo unspecified)
inactive: [1] 3.95% | [2] -3.35% | [3] -10.8% | [4] -9.35% | [5] -0.7% | [6] 17.3%

Cc1nn(C(=O)c2cccnc2)c(-c2ccccc2)c1N=Nc1ccc(S(=O)(=O)Nc2ncccn2)cc1
inactive: [1] 23.7% | [2] 18.4% | [3] 31.4% | [4] 33% | [5] 0.7% | [6] 42.5%

O=C(/C=C/c1cccs1)c1ccc(Cl)s1
inactive: [1] -18.3% | [2] -33.3% | [3] -2.55% | [4] -7.45% | [5] -6.5% | [6] 0.2%

Cc1cc(NC(=O)COCC(=O)O)no1
inactive: [1] -7.15% | [2] -24.9% | [3] 5.65% | [4] 9.45% | [5] 0.6% | [6] -9.15%

O=C1C=C(Nc2ccccc2C(=O)c2ccccc2)c2ccccc2C1=O
inactive: [1] 18.9% | [2] -30.4% | [3] 6.65% | [4] 4.9% | [5] 14.8% | [6] 2.4%

O=C1OC(c2ccc(Cl)cc2)=N/C1=C\c1ccc(Cl)c(Cl)c1
inactive: [1] 35.7% | [2] 19.1% | [3] 59.4% | [4] 19.2% | [5] 38.5% | [6] 31.7%

CCOC(=O)c1cc2cc(C)cc(C(=O)c3ccc([N+](=O)[O-])cc3)c2[nH]1
inactive: [1] 15.1% | [2] 25.4% | [3] 30.6% | [4] 4.15% | [5] -0.55% | [6] -16.3%

CNCCCCCNC
inactive: [1] -7% | [2] -10.6% | [3] -1.05% | [4] -5.45% | [5] -0.2% | [6] 19.2%

CCOC(=O)C1(Cc2ccc3c(c2)CCC3)Cc2cc3c(cc2C1=O)CCC3 (stereo unspecified)
inactive: [1] -11.1% | [2] -28.1% | [3] -17.9% | [4] 19.1% | [5] 14.2% | [6] -2.55%

[Cl][Ge]([Cl])([c]1ccccc1)[c]1ccccc1
inactive: [1] 29.1% | [2] 20.9% | [3] 29.1% | [4] 12.8% | [5] 43% | [6] 29.1%

CCCCNC(=O)OCCN(C)CCOC(=O)NCCCC
inactive: [1] -15.7% | [2] -21.9% | [3] -17.2% | [4] 3.05% | [5] 6.2% | [6] 3.55%

CCN(CC)C(=O)c1ccc[n+](CCC(N)=O)c1
inactive: [1] -1.05% | [2] -17.8% | [3] -3% | [4] 14.8% | [5] -8.5% | [6] 6.6%

OCCc1nccnn1
inactive: [1] -2.65% | [2] 5.8% | [3] 1.9% | [4] -1.35% | [5] 4.65% | [6] -3.6%

CCOC(OCC)C(=O)NNC(C)C
inactive: [1] 15.4% | [2] -7.85% | [3] -2.15% | [4] -39.9% | [5] 10% | [6] -13.9%

O=C(CC(O)(C(F)(F)F)C(F)(F)F)c1ccc(Cl)c([N+](=O)[O-])c1
active: [1] 97.2% | [2] 99.2% | [3] 99.1% | [4] 96.6% | [5] 97.7% | [6] 98.8%

c1ccc(Nc2nnc(Nc3ccccc3)s2)cc1
inactive: [1] -6.15% | [2] 21.6% | [3] 53% | [4] -21.2% | [5] 3.9% | [6] -21.1%

Clc1nc(-c2ccccc2)nc2ccccc12
inactive: [1] -10.1% | [2] -17.6% | [3] -18.2% | [4] -29.6% | [5] -19.8% | [6] -7.25%

Oc1ccc(-c2csc(Nc3ccccn3)n2)cc1O
active: [1] 98.4% | [2] 99% | [3] 99% | [4] 97.2% | [5] 97.7% | [6] 98.8%

Cc1c(F)cc(I)cc1[N+](=O)[O-]
inactive: [1] -3.7% | [2] -9.1% | [3] -11% | [4] 6.9% | [5] 1% | [6] -16.6%

Cc1ccc(N=Nc2ccc(C)cc2NC(=O)Nc2cc(C)ccc2C)cc1
inactive: [1] -3.7% | [2] 8.05% | [3] 27% | [4] -10.9% | [5] 26.1% | [6] -10.4%

Nc1cccc(CNC(=O)COc2ccc(Cl)c(Cl)c2)c1
inactive: [2] 68.9%
active: [1] 84.7% | [3] 89.7% | [4] 77.2% | [5] 79.8% | [6] 82.8%

CC12OC(=O)CC1C(c1ccccc1)(c1ccccc1)O2 (stereo unspecified)
inactive: [1] -7% | [2] -8% | [3] 4.1% | [4] -50.2% | [5] 2.75% | [6] -1.85%

COC(=O)C1=CON2C3CC4CC(C3)CC(C4)C12C (stereo unspecified)
inactive: [1] -2% | [2] -30.6% | [3] -8.95% | [4] -14.2% | [5] -18.4% | [6] -5.9%

CN1CCC2(CC1)C(=O)N(Cc1ccccc1)C(=O)C2c1ccccc1 (stereo unspecified)
inactive: [1] -9.95% | [2] -6.95% | [3] -6% | [4] 6.05% | [5] 3.4% | [6] -13.4%

NS(=O)(=O)c1ccc(NC(=O)Nc2ccccc2)cc1
inactive: [1] -2.8% | [2] -5.35% | [3] 1.8% | [4] -18.1% | [5] 20.1% | [6] 22.3%

CCCCCCCCCCCCCCS(=O)(=O)CCCl
inactive: [1] -5.85% | [2] -6.1% | [3] -21.2% | [4] -6.1% | [5] -5.2% | [6] -7.5%

O=C(O)c1ccc(CSc2ccccc2C(=O)O)cc1
inactive: [1] 16.4% | [2] -16.6% | [3] -6.95% | [4] 15.4% | [5] -14.7% | [6] 33.8%
